# This is a sample that favours compounds with a hit; in the whole collection about 4.8% have one here.
# HIF act – HIF pathway transcriptional activators, primary screen, cell-based, U2OS HRE-luciferase, luminescence. activation, % at 7.5 µM (by protocol). U2OS HRE-luciferase reporter; normalized: DMSO 0%, desferrioxamine 100%. 300,000 compounds, 0.32% hits;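 active means mean activation of at least 10% of the iron chelator positive control signal, with at least half of replicates also reaching 10%; inconclusive means mean and replicate majority disagree about reaching 10%; inactive means mean and most replicates under 10%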
# Mot1-301 SUMO – yeast Mot1-301 growth rescue at high temperature, primary screen, SUMOylation pathway inhibitor project, S. cerevisiae, ATP luminescence, 38.5C; S. cerevisiae Mot1-301 growth rescue; percent above DMSO median, 100 means doubled; growth rescue, % at 18.8 µM; 320,000 compounds, 1% hits;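 active means every valid replicate shows activation above 250% relative to neutral control wells; inactive means the rest, any valid replicate at or below 250%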;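 further: OY570 slx delta 5 strain wells were the positive control but not used for scaling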
# ALR H2O2 inh – inhibitors of human ALR sulfhydryl oxidase, primary screen, biochemical, H2O2 detection, HRP-luminol luminescence, single point; FAD-linked sulfhydryl oxidase ALR (Homo sapiens), P55789; purified ALR, DTT oxidation; inhibition, % (test concentration not listed); 290,000 compounds, 3.8% hits;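 active means mean replicate inhibition above about 79%, with every replicate also reaching it, limit read from the data; inconclusive means only one of the two criteria met; inactive means mean below limit and not every replicate reaching it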
# Target sequence (P55789 whole entry, looked up): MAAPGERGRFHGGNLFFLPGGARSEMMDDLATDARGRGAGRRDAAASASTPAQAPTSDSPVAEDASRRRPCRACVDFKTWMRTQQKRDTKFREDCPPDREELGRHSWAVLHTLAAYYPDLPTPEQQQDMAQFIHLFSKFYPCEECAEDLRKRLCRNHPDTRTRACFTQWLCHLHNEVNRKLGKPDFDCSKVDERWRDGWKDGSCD
# AI-2 QS modul – Vibrio harveyi AI-2 quorum sensing modulators, primary screen, JMH597 strain, luminescence/OD600 ratio; AID 2094, 2009; activity change, % at 7.5 µM; 300,000 compounds, 0.4% hits; Vibrio harveyi JMH597 AI-2 luminescence/OD600 ratio, 9 h; active compounds read low; strain lacks LuxN and CqsS sensors; 0 = neutral-control median; in the data active means activity change below about -75%, passing the limit was not always enough; inconclusive means no clear call, values can overlap the other calls;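 further: luminescence divided by OD600 gain over 9 h not by final OD600 alone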
# Active calls of the source: *; ? = inconclusive; . = no result shown.
SMILES,HIF act,Mot1-301 SUMO,ALR H2O2 inh,AI-2 QS modul
CC(=O)Nc1ccccc1NC(=O)c1ccccc1,0,-12,0,21
O=C(NC(=S)Nc1ccc(S(=O)(=O)N2CCCCC2)cc1)c1cccs1,.,334*,.,4
CCOC(=O)CSc1nc2cc(OC)ccc2cc1C#N,4,-28,.,14
CC(C)C(=O)Nc1ccc(N2CCCC2)c(Cl)c1,1,497*,7,11
CCOC(=O)c1cc2c(ccn2C)n1CC(=O)N1CCN(c2ccccc2)CC1,288*,230,37,6
CC(=O)Nc1ccc2nc(NC(=O)COc3ccccc3C)sc2c1,12*,0,6,18
CCN(CC)c1ccc(Nc2nc(N3CCOCC3)c3ccccc3n2)cc1,-1,0,99*,17
COc1cccc(OCC(=O)O/N=C(\N)c2ccncc2)c1,2,0,.,-76*
COc1ccc(NC(=O)CSc2ccccn2)cc1,2,0,-26,.
O=C(O)c1ccc(NC(=S)NC(=O)c2ccc(-c3ccc(Br)cc3)o2)cc1,0,21,93*,-4
Cn1nc(C(=O)Nc2ccccc2N2CCCC2)c2ccccc2c1=O,0,7,92*,8
CCCCCC(=O)Nc1ccccc1N1CCOCC1,-1,2,99*,14
COc1cc(NS(=O)(=O)c2c(C(=O)N3CCOCC3)c(C)n(C)c2C)cc(OC)c1OC,0,-4,9,20
CC(C)=CC1C(C(=O)NCCc2ccccc2)C1(C)C (stereo unspecified),0,23,-1,15
Cc1ccc(CNn2cnnc2SCC(=O)NC(C)(C)C)cc1,0,175,.,2
O=C(CNCC1CCCO1)Nc1ccccc1N1CCCCCC1 (stereo unspecified),0,6,99*,4
Oc1c(Br)cc(/C=N/Nc2ccc(Cl)nn2)cc1Br,0,12,.,9
O=C(NN=C1CCCCC1)c1cc(-c2ccccc2)n[nH]1,0,-6,56,11
CCCCCC(=O)NNC(=S)NC(=O)c1cccc([N+](=O)[O-])c1,62*,-22,?,-21
CCOc1ccccc1CN1CCNC(=O)C1CC(=O)NCCCn1cccn1 (stereo unspecified),0,-2,-15,5
O=C(Nc1ccc(F)cc1)c1cccc2c1C(=O)N(CC1CCCO1)C2 (stereo unspecified),0,14,-6,13
O=C(CSc1nc2nccnc2c(=O)n1Cc1cccs1)Nc1ccccc1,-1,-13,98*,24
Cc1ccc(C(=O)N2CCN(c3ncccn3)CC2)o1,0,13,-1,17
CCN(CCCNC(=O)C1CCN(S(=O)(=O)CC)CC1)c1cccc(C)c1,1,12,99*,14
COc1ccc2nc(NC(=O)CSc3nc(C)cc(=O)[nH]3)sc2c1,1,4,.,27
SMILES,HIF act,Mot1-301 SUMO,ALR H2O2 inh,AI-2 QS modul
O=S(=O)(c1ccc(Cl)c(NC(=S)N/N=C/c2ccc(O)cc2)c1)N1CCOCC1,0,31,99*,-4
CCC(C)(C(=O)Nc1ccc(OC)cc1)N(C)C(=O)Cn1nnnc1N (stereo unspecified),1,5,.,2
N#CCC(=O)Nc1ccc(C(=O)OCC(=O)N2CCN(C(=O)c3ccco3)CC2)cc1,.,6,100*,.
O=C(CN1C(=O)NC2(CCOc3ccccc32)C1=O)NCc1ccccc1 (stereo unspecified),.,-12,.,.
CC(=O)N1CCN=C1SCc1cccc(C)c1,0,0,96*,15
COCCn1c(C)nnc1SCC(=O)NNC(=O)c1ccc(Cl)cc1,0,134,-2,6
Cc1cccc(OCC(=O)Nc2ccc(NC(=O)c3ccco3)cc2)c1,4,.,.,7
COc1ccc(O)c(/C=C(\C#N)C(=O)Nc2cccnc2)c1,1,92,98*,-18
O=C(CSc1nnc(NC(=O)C2CC(=O)N(c3ccc(F)cc3)C2)s1)NC1CCCC1 (stereo unspecified),-1,6,1,16
O=C(c1ccc2[nH]ccc2c1)N1CCCC(Nc2ccccc2)C1 (stereo unspecified),0,.,99*,17
Cc1cc(C)c2c3c(sc2n1)C(=O)N(c1ccccc1C)CC(=O)N3,0,20,-5,10
COc1ccc(OC)c(NC(=O)Cc2coc3ccc4ccccc4c23)c1,0,497*,-6,-7
Cn1ccnc1SCC(=O)c1cc2ccccc2o1,0,-3,-2,19
O=C(NCc1nnc(SCC(=O)N2CCN(c3ccccc3)CC2)o1)c1c(F)cccc1F,0,-19,?,13
COc1ccc(-c2n[nH]c(=S)n2N)c(OC)c1,-1,114,17,10
CCOc1ccc2nc(NCCCNC(=O)c3cc(OC)c(OC)c(OC)c3)c(C#N)cc2c1,0,-18,.,21
Cc1cccc(C)c1NC(=O)COC(=O)c1cc[n+]([O-])cc1,0,-1,-1,16
CC(NC(=O)C1CC1)C(c1cccs1)N1CCN(c2ccccc2)CC1 (stereo unspecified),0,-8,99*,5
COc1ccc(-c2nc3ncccn3c2Nc2ccccc2)cc1,0,-22,3,25
CN(C)/N=C/C=C1\CCC/C(=C/c2cccs2)C1=O,10*,0,12,37
CN(CC(=O)Nc1cccc(F)c1)CC(=O)Nc1ccccc1Oc1ccccc1,3,37,-41,25
CC(=O)Nc1ccc(-c2csc(N/N=C(/C)c3ccccc3)n2)cc1,2,4,99*,35
CCOC(=O)Nc1sc(NS(=O)(=O)c2ccccc2)nc1C,0,-11,98*,9
CC1(C)Nc2ccccc2N(CC(=O)N2CCCCC2)C1=O,0,-7,98*,16
CCOC(=O)[C@H]1[C@H]2COc3ccc(Br)cc3[C@@H]2N2C(=O)c3ccc(Cl)cc3NC(=O)[C@@]12C,.,12,.,.
CCn1c(SCC(=O)N2CCN(c3ccccc3)CC2)nc2c(c1=O)SC(C)C2 (stereo unspecified),0,-4,68,21
CC(=O)c1c(C)[nH]c(C(=O)NCCc2ccccc2)c1C,2,1,100*,34
CCN(CC)c1ccc(NC(=O)c2cnn(CC)c2)cc1,1,.,99*,9
CCOc1ccc(NC(=O)NC2CCS(=O)(=O)C2)cc1 (stereo unspecified),-8,357,0,16
